Screening data from PubChem BioAssay.
A selection: hits, their analogues and other compounds. The true share with any hit is near 3.5%.
Tb PYK inh: inhibitors of Trypanosoma brucei pyruvate kinase; actives 0.12% (n = 410,000); Q57TT1; Potency, µM (titrated, usually from 76.8 µM), for the others: top-dose activity, negative = inhibition, usual class: inhibitors; TbPYK enzyme, Kinase-Glo Plus ATP luminescence, 45 min; note: % is set by controls: 0 for no effect and ±100 for the full control effect; nearly all actives have a fitted effect of over 50% in size
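Assay buffer: 50 mM TEA pH 7.2, 100 mM KCl, 10 mM MgCl2, 0.05% BSA, 0.01% Tween-20. Pyruvate kinase from T. brucei plus substrate met compound, then ADP (130 uM final). Luminescence was read post 45 min RT.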
Giardia FBPA inh: inhibitors of Giardia lamblia fructose-1,6-bisphosphate aldolase; A8B2U2; purified Giardia FBPA; Potency, µM (doses to about 59.6 µM), inactives show at the highest dose activity, negative = inhibition, actives largely listed as inhibitors; actives 0.71% (n = 290,000); AID 2451; note: % is set by controls: 0 for no effect and ±100 for the full control effect; nearly all actives have a fitted effect of over 55% in size
Target sequence (A8B2U2 whole entry, looked up): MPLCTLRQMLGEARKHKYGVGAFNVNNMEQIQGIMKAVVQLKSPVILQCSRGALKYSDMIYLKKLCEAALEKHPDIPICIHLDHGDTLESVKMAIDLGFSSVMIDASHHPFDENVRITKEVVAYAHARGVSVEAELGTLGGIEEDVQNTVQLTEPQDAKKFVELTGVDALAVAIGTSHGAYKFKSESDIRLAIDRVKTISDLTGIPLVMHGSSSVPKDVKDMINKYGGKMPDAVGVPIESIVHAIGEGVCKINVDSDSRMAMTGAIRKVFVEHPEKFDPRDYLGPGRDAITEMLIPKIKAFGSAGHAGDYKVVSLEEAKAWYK
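40 nM FBPA preincubated 10 min at RT with compound (up to 57.5 uM final), then substrate plus GAPDH/TPI/NAD/arsenate coupling and diaphorase/resazurin added. Fluorescence read after 20 min at RT, 525/598 nm.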
NS1 inh: blocks influenza NS1 protein function; Potency, µM (series often up to 46.1 µM), for the others: at the top dose activity, positive = more growth; actives 0.4% (n = 270,000); AID 2326; calls by dose curve; note: actives are rising curves; nearly all actives have a fitted effect of over 50% in size
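S. cerevisiae expressing influenza A NS1, grown in glucose, washed, then diluted 1:100 into pH 6.0 -URA galactose medium with 23 nl compound. Growth recovery read as OD600; NS1-free strain serves as control.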
RE007 growth inh: less growth of the S. pombe RE007 Vpr strain. S. pombe RE007 Vpr strain, BacTiter-Glo ATP luminescence, 24 h. Potency, µM (top dose mostly 92.2 µM), without a hit: top-dose activity change, negative = less growth, actives largely listed as inhibitors. actives 0.21% (n = 360,000). AID 651644; active = well fitted falling curve with a large enough effect; inconclusive = small, poorly fitted or top-dose-only effect; inactive = no such curve, though single readings can be large or run the other way; note: % is set by controls: 0 for no effect and ±100 for the full control effect; nearly all actives have a fitted effect of over 50% in size
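Fission yeast strain RE007, carrying one chromosomally integrated HIV-1 vpr copy, was seeded at OD 0.01 in PMG+AL medium with 23 nL pinned compound. After 24 h at 30 °C and 99% humidity, viability was read by BacTiter-Glo luminescence.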
LmPK inhibitor: blocks Leishmania mexicana pyruvate kinase activity | purified LmPK, Kinase-Glo ATP luminescence, 1 h | Potency, µM (titrated, usually from 57.5 µM), without a hit: top-dose activity change, negative = inhibition, actives largely listed as inhibitors | actives 0.37% (n = 290,000); note: % is set by controls: 0 for no effect and ±100 for the full control effect
Target sequence (Q27686 whole entry, looked up): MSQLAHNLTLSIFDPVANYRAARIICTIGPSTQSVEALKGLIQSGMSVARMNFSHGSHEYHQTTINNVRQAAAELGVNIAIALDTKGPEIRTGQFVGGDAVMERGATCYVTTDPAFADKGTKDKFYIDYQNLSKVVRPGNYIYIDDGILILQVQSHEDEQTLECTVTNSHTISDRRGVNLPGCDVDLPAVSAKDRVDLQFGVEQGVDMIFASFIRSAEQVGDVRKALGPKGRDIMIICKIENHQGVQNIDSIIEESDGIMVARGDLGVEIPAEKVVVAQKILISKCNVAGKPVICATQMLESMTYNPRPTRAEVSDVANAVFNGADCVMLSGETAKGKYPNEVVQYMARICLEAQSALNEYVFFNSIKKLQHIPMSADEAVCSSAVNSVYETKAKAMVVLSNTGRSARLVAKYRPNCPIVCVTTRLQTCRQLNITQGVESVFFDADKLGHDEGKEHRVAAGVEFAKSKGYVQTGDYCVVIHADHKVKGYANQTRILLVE
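Purified LmPK (0.1 nM) converted ADP (0.1 mM) to ATP with PEP (0.5 mM) in imidazole buffer pH 7.2 with KCl and MgCl2, 1 h at room temperature. ATP was read by Kinase-Glo luminescence; data normalized to uninhibited and no-enzyme controls.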
Sm TGR inh: inhibitors of Schistosoma mansoni thioredoxin glutathione reductase; purified TGR, DTNB reduction, TNB absorbance 405 nm; Potency, µM (doses to about 114 µM), for inactives: top-dose activity change, negative = inhibition, hits mostly inhibitors; actives 3% (n = 360,000); note: % is set by controls: 0 for no effect and ±100 for the full control effect; nearly all actives have a fitted effect of over 60% in size
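First, TGR (20 nM dispensed) and NADPH were mixed with compound. Second, a 15 min room-temperature incubation followed. Third, further NADPH and then DTNB were added to start the reaction. Finally, TNB absorbance was monitored kinetically.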
* hit, by the source's call; u = inconclusive; x = no result shown; [ ] = remark or other dose. Unless noted, calls come from the whole dose curve; as a rule, active = well fitted curve in the direction sought with a large enough effect; inconclusive = small, poorly fitted or top-dose-only effect, or another doubt; inactive = no such curve, though single readings can be large; an effect the other way counts as inactive or inconclusive. Potency is the fitted concentration of half-maximal effect.

SMILES | Tb PYK inh | Giardia FBPA inh | NS1 inh | RE007 growth inh | LmPK inhibitor | Sm TGR inh
O=C(CCNc1ccc(F)cc1)c1cc2ccccc2o1 | 0.0% | -0.8% | x | u | -1.6% | 0.316µM*
CO[C@@]1(NC(=O)Cc2cccs2)C(=O)N2C(C(=O)O)=C(COC(N)=O)CS[C@@H]21 | 5.9% | u | 16.3% | -7.5% | 21.2% | 35.5µM*
CC(C)(C)OC(=O)N1CCC(c2c(C(=O)NCCN3CCC(Cc4ccccc4)CC3)cnn2-c2ccc(F)cc2)CC1 | -5.3% | x | x | x | x | 3.7%
C=C[C@]1(C)C[C@@H](OC(=O)CO)[C@]2(C)C(C)CC[C@]3(CCC(=O)[C@H]32)[C@@H](C)[C@@H]1O (stereo partly drawn) | 2.8% | x | x | x | x | x
CCOCCCn1c(=N)c(C(=O)NC2CCCC2)cc2c(=O)n3cc(C)ccc3nc21 | -4.2% | x | x | x | x | 2.8%
CCCC1Cc2nc(Cl)c(C#N)cc2CO1 (stereo not drawn) | -4.5% | -0.8% | 4.7% | -0.8% | -4.4% | 39.8µM*
Cc1cccc2nc(CSCc3ccco3)cn12 | 6.3% | u | -3.6% | -7.3% | -18.1% | 28.2µM*
O=C(Nc1ccccc1OCc1cc(=O)n2ccccc2n1)Nc1ccccc1C(F)(F)F | -4.1% | x | x | x | x | 6.4%
COC(=O)C/C=C/C(C)C(OC)c1ccccc1Br (stereo not drawn) | x | -0.3%[12.9 µM] | x | x | x | x
O=C(CCl)Nc1c2c(nn1-c1ccccc1)CSC2 | -17.2% | -10.1% | -28.0% | -0.2% | -0.4% | 10µM*
CCC1Oc2ccc(C)cc2N(CC(=O)NCCCN2CCCCC2CC)C1=O (stereo not drawn) | -1.1% | -0.5% | 1.6% | -20.1% | 5.2% | -3.0%
Cc1cc(C)c(NC(=O)C[C@H](CC(=O)O)c2cccc3ccccc23)c(C(=O)N2CCC3(CCCC3)CC2)c1 | 3.7% | 17.9% | 10µM* | x | x | x
O=C(CSc1nnc(-c2ccncc2)n1Cc1ccco1)c1ccc(Cl)cc1 | -27.9% | -7.2% | -18.0% | -0.9% | 5.3% | 0.891µM*
O=C(COCc1cc(-c2ccc3c(c2)OCO3)on1)NCc1ccc(F)cc1 | -6.5% | x | x | x | x | 1.7%
COc1ccc(C(=O)Nc2nc3n(n2)C(c2ccccc2)C=C(c2ccccc2)N3)cc1 (stereo not drawn) | -5.3% | x | x | x | x | 3.16µM*
N[C@H](Cc1ccc(O)cc1)C(=O)O | x | -4.7% | x | x | x | x
COc1ccc(N2C(=O)CC(N3CCN(Cc4ccc5c(c4)OCO5)CC3)C2=O)cc1 (stereo not drawn) | 4.1% | 6.4% | x | -15.3% | 2.5% | 17.8µM*
Cc1ccc(C(O)(COC(=O)C(C)C)COC(=O)C(C)C)c(O)c1 | -4.4% | -10.0% | -3.3% | -9.0% | 1.4% | 35.5µM*
Cc1onc(-c2ccccc2)c1-c1ccnc(N)n1 | 0.1% | 5.9% | -7.4% | 22.9% | -5.8% | -0.5%
CC(C)OCCCn1c(-c2ccc(Br)cc2)c[nH]c1=S | u | -4.3% | x | 9.2% | 12.6µM* | -5.8%
CC(=O)N1CCc2cc(CNS(=O)(=O)c3ccc(Br)s3)ccc21 | -7.7% | x | x | x | x | 5.0%
Cc1ccc(-n2[nH]c(C)c(C=Nc3cc(C)ccn3)c2=O)cc1 | 4.8% | -6.3% | -7.0% | 28.2µM* | -19.6% | 4.8%
C#CCOCCOCCOCCNc1nc(N2CCN(C(=O)[C@H](CCC(=O)O)n3cc(C(N)Cc4ccc(O)cc4)nn3)CC2)nc(N2CCN(C(=O)[C@H](CCCCN)n3cc(C(N)[C@H](C)CC)nn3)CC2)n1 (stereo partly drawn) | x | -8.6% | 3.3% | x | -5.1% | 31.6µM*
NS(=O)(=O)c1ccc2c(c1)C1C=CCC1C(C1CC=CCC1)N2 (stereo not drawn) | -13.2% | u | 9.9% | 5.3% | -4.9% | u
COc1ccc(-n2c(CN3CCOCC3)nc3ccc([N+](=O)[O-])cc3c2=O)c(OC)c1 | -7.0% | -22.2% | 15.5% | -1.2% | 0.2% | 44.7µM*
SMILES | Tb PYK inh | Giardia FBPA inh | NS1 inh | RE007 growth inh | LmPK inhibitor | Sm TGR inh
CC1(C)CC(=O)C2=C(C1)OC(N)=C(C#N)C2C#Cc1ccccc1 (stereo not drawn) | -21.0% | -29.2% | -11.6% | 5.62µM* | 3.1% | 1.58µM*
Cc1onc(-c2c(F)cccc2Cl)c1C(=O)NCc1ccccc1 | 3.6% | 0.2% | 19.3% | -5.7% | 2.4% | 5.3%
Cc1cc(C)c(OCC(=O)N(Cc2cccc(F)c2)Cc2ccco2)c(C)c1 | 1.3% | x | x | x | x | -0.5%
CNC(=S)Nc1ccc([N+](=O)[O-])cc1C | -7.9% | 1.4% | 5.7% | 24.8% | 4.6% | 10µM*
COc1cccc(C(=O)OCC(=O)NCCCc2ccccc2)c1 | 6.3% | 3.5% | -40.3% | 1.2% | 3.1% | 79.4µM*
CCc1cccc(NC(=O)c2ccc(CNS(=O)(=O)c3ccc4c(c3)C(C)(C)C(=O)N4C)cc2)c1 | -2.0% | x | x | x | x | 1.2%
Cc1cccc(CS(=O)(=O)c2ncc(Cl)c(C(=O)Nc3c(C)cccc3C)n2)c1 | -11.7% | x | -43.4% | -16.4% | -8.2% | 7.08µM*
O=[N+]([O-])c1cc(-c2nc(-c3ccccc3)no2)ccc1N1CCCC1 | 0.3% | x | x | x | x | -5.6%
COc1ccc(N=Cc2[nH]c3ccccc3c2O)cc1 | -25.7% | 14.1µM* | x | -8.0% | 2.8% | u
CCOC(=O)c1cccc(NC(=O)CC2C(=O)N(c3ccc(F)cc3)C(=O)N2Cc2cccc(OC)c2)c1 (stereo not drawn) | 0.1% | x | x | x | x | 17.2%
Cc1ccc(S(=O)(=O)Nc2ccc(O)c(S(=O)(=O)c3ccc(C)cc3)c2)cc1 | -9.8% | 6.4% | 9.2% | -8.7% | 3.4% | -16.6%
COc1ccc(CNc2cc(C)ccc2C)c(OC)c1OC | -6.1% | 6.0% | -6.9% | -8.0% | 0.1% | 6.7%
COc1ccc(CNC(=O)CCCc2nnc3n(C(C)C)c(=O)c4sccc4n23)cc1 | 5.7% | x | x | x | x | -4.6%
C#CCNc1c2c(nc3ncnn13)CC(C)CC2 (stereo not drawn) | -2.1% | -0.8% | -1.8% | 12.9% | -5.8% | 22.4µM*
CCN(CCO)C1CC(=O)N(c2ccccc2C)C1=O (stereo not drawn) | -5.9% | -14.0% | -104.9% | 22.4µM* | -0.8% | 6.31µM*
Oc1c(C(Nc2cccc(C(F)(F)F)c2)c2ccncc2)ccc2cccnc12 (stereo not drawn) | 116.9% | -16.0% | -6.5% | -26.2% | 1.5% | 35.5µM*
CC(=O)OCc1cnc(C)c2oc(=O)c(C(=O)Nc3ccc(C)cc3Cl)cc12 | 2.0% | x | x | x | x | -1.1%
COc1ccc(N=C2S/C(=C\c3cc(C)n(C)c3C)C(=O)N2C)cc1 | -13.7% | -14.6% | u | -3.8% | -3.1% | 50.1µM*
